This note sets out measurements from ChEMBL document CHEMBL1961873, “Compounds: GSK PKIS; Assays: Nanosyn kinase panel” (2012).

Assay [1] addresses RAC-alpha serine/threonine-protein kinase (Homo sapiens) (UniProt P31749). The settings on record: at 0.1 µM.
For assay [2] the target is unchanged. The settings on record: at 1 µM.
Assay [3] has as its target RAC-beta serine/threonine-protein kinase (Homo sapiens) (UniProt P31751). The settings on record: at 0.1 µM.
For assay [4] the target is unchanged. The settings on record: at 1 µM.
For assay [5], the target named is RAC-gamma serine/threonine-protein kinase (Homo sapiens) (UniProt Q9Y243). The note with it: at 0.1 µM.
RAC-gamma serine/threonine-protein kinase (Homo sapiens), sequence (Q9Y243 whole entry): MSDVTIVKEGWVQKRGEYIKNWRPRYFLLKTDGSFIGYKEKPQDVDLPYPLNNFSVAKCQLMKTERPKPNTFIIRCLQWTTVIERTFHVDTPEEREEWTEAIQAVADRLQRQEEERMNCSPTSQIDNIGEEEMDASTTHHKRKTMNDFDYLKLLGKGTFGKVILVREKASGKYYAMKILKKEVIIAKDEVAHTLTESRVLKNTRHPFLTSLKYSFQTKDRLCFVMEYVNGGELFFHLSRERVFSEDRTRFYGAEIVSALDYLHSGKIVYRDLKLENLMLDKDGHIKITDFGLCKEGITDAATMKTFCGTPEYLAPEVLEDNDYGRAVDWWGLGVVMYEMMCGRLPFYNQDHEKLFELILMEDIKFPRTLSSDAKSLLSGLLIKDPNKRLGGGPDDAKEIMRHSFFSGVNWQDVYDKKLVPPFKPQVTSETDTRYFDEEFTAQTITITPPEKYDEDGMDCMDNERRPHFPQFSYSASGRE
Assay [6] has the same target. The settings on record: at 1 µM.
The target of assay [7] is G protein-coupled receptor kinase 6 (Homo sapiens) (UniProt P43250). The settings on record: at 0.1 µM.
G protein-coupled receptor kinase 6 (Homo sapiens), sequence (P43250 whole entry, looked up): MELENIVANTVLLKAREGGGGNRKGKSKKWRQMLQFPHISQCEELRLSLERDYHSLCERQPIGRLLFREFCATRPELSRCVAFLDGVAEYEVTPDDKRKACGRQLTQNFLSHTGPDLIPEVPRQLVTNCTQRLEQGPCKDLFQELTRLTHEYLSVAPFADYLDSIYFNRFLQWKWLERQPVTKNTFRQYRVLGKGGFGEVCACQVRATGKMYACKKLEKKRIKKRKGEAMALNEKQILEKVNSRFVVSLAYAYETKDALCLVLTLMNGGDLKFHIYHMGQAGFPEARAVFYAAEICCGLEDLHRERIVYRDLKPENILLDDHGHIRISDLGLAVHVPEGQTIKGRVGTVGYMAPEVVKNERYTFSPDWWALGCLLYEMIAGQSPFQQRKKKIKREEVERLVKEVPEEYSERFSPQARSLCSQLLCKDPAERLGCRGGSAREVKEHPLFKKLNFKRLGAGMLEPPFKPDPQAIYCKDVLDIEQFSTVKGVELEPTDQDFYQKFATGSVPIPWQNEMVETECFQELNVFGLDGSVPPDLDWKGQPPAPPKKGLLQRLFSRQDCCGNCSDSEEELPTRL
For assay [8] the target is unchanged. The note with it: at 1 µM.
Assay [9] addresses T1, Rhodopsin kinase GRK7 (Homo sapiens) (UniProt Q8WTQ7).
T1 sequence (whole entry): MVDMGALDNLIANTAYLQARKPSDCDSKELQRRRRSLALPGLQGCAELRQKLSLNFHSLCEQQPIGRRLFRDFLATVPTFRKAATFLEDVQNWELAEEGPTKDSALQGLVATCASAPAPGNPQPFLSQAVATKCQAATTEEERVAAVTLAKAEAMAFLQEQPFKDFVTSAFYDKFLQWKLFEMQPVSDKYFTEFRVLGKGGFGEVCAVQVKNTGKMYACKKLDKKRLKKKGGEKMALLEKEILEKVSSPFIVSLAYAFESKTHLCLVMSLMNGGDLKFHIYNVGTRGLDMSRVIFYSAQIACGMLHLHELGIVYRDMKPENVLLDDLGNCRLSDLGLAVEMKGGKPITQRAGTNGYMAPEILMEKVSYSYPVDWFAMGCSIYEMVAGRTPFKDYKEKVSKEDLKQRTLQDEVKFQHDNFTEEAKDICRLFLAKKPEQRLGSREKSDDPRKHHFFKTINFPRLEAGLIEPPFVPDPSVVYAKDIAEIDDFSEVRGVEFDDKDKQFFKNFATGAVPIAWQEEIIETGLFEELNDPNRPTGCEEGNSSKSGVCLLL
The note with it: at 0.1 µM.

Assay [10] has as its target T1, Rhodopsin kinase GRK7 (Homo sapiens). The settings on record: at 1 µM.

RAC-alpha serine/threonine-protein kinase (Homo sapiens), sequence (P31749 whole entry): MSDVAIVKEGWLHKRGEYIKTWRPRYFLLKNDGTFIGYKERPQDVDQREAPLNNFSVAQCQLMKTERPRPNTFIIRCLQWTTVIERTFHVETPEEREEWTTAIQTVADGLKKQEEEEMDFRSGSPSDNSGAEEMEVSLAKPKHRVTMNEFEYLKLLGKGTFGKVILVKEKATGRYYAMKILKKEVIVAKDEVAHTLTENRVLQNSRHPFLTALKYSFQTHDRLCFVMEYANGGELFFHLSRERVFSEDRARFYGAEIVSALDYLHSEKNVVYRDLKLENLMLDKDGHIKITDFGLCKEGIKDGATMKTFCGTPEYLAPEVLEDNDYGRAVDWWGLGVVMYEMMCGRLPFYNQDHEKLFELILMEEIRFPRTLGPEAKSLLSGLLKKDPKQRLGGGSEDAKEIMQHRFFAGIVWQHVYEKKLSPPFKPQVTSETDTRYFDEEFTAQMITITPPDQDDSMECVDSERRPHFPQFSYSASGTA
RAC-beta serine/threonine-protein kinase (Homo sapiens), sequence (P31751 whole entry): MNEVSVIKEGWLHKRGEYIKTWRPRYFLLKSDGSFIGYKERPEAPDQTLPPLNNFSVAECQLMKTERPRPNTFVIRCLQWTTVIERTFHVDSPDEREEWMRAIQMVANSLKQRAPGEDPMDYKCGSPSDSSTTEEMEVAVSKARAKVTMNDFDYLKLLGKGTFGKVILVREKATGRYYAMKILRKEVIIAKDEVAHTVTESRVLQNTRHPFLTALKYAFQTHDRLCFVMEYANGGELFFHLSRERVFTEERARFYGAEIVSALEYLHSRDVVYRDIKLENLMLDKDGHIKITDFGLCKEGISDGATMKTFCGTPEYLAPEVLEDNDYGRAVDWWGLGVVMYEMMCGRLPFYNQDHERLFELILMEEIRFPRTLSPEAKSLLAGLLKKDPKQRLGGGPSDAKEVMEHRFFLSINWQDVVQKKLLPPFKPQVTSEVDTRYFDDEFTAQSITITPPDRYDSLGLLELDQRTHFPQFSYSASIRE

What is called inhibition is the drop in the measured response relative to a control, in per cent. Turning to `CCn1c(-c2nonc2N)nc2cnc(Oc3cccc(NC(=O)c4ccc(OCCN5CCOCC5)cc4)c3)cc21`, the inhibition turned out to be 1.6% in assay [1]; 7.87% in [2]; 2.69% in assay [3]; 7.74% in assay [4]; 2.01% in assay [5]; 7.9% in [6]. Further, the inhibition in assay [7] is 6.32%; in assay [8] it was 9.42%; in [9], 1.38%; in assay [10], 9.5%.

On to `Cc1ccc(C(=O)NC2CCCCC2)cc1-c1ccc(C(=O)NCC2CC2)cc1`, for which the inhibition in [1] came out at 0.04%; in [2] it was 0.76%; in [3], 1.52%; in assay [4], 1.72%; in assay [5], 2.01%; in assay [6], 0.64%. Further, the inhibition in assay [7] is -0.29%; in assay [8], -3.25%; in assay [9], 2.64%; in assay [10], 6.92%.

Consider `NS(=O)(=O)c1cccc(-c2ccc3c(NC(=O)C4CC4)n[nH]c3c2)c1`, for which the inhibition in assay [1] was -2.14%; in assay [2], -1.44%; in assay [3], -4.21%; in [4], -1.31%; in assay [5], -1.31%; in [6], -2.99%. The inhibition is 1.43% in assay [7], 2.82% in [8], -7.07% in assay [9] and -0.65% in assay [10].

`Cc1nnc(-c2ccc(C)c(-c3ccc(C(=O)Nc4cccc(C#N)c4)cc3)c2)o1`: the inhibition in assay [1] came out at 0.44%; in assay [2], 0.29%; in assay [3], 0.76%; in assay [4], 0.57%; in assay [5] it was 1.16%; in [6], 1.22%. Further, the inhibition in [7] was determined as 2.81%; in assay [8], 3.91%; in assay [9] it was 2.5%; in assay [10] it was 7.22%.

For `CCn1c(-c2nonc2N)nc2cncc(C(=O)N3CC[C@H](N)C3)c21`, the inhibition in [1] was determined as 3.33%; in assay [2], 19.5%; in [3], 3.72%; in assay [4] it was 13.3%; in assay [5] it was 5.44%; in assay [6] it was 32.9%. For the same compound, the inhibition amounted to 6.84% in assay [7], 8.03% in assay [8], 3.41% in [9] and 10.7% in assay [10].

As to `COc1ccc2cc(-c3c(-c4ccncc4)nc(-c4ccc([S+](C)[O-])cc4)n3C)ccc2c1` (stereo not given), the inhibition is 1% in assay [1]; 0.09% in assay [2]; 1.34% in [3]; 1.69% in assay [4]; 1.23% in assay [5]; 0.72% in assay [6]. Also, the inhibition in assay [7] is -3.74%; in [8], -0.39%; in assay [9], 2.62%; in [10], 2.42%.

With `CN1CCC(C(=O)Nc2n[nH]c3nnc(-c4ccccc4)cc23)CC1`, the inhibition came to 0.8% in assay [1]; 0.53% in assay [2]; 3.48% in assay [3]; 1.57% in assay [4]; 2.3% in [5]; 2.79% in [6]. Besides, the inhibition in [7] was found to be 7.16%; in assay [8], 14.5%; in [9], 7.52%; in [10], 15.6%.

Consider `CNC(=O)c1cncc(/C=C/c2c(Cl)cccc2Cl)c1`, for which the inhibition was -2.98% in [1]; -2.11% in assay [2]; -2.93% in assay [3]; -2.77% in assay [4]; -3.04% in assay [5]; 0.11% in [6]. In addition, the inhibition came to 3.3% in assay [7], 4.35% in [8], 10.6% in [9] and 8.22% in [10].

For `COc1cc2ncn(-c3cc(O[C@H](C)c4ccccc4Cl)c(C(N)=O)s3)c2cc1OC`, the inhibition in assay [1] is 1.41%; in assay [2], 2.07%; in assay [3] it was 2.49%; in assay [4], 2.19%; in [5], 0.81%; in [6], 1.74%. In addition, the inhibition was 3.78% in [7], 15% in [8], 5.01% in [9] and 10.8% in assay [10].

For the compound `Fc1cccc(COc2ccc(Nc3ncnc4cc(-c5ccc[nH]5)sc34)cc2Cl)c1`, the inhibition in assay [1] was -3.51%; in assay [2], -3.04%; in [3], -2.34%; in assay [4], -1.49%; in [5], -3.34%; in assay [6], -3.78%. Besides, the inhibition is 5% in assay [7], 2.64% in assay [8], 1.96% in assay [9] and 13.6% in assay [10].

Regarding `COC(=O)Nc1nc2cc(Oc3ccc(NC(=O)Nc4cccc(C(=O)O)c4)cc3)ccc2[nH]1`, the inhibition in assay [1] was -2.71%; in assay [2] it was -3.33%; in [3], -3.47%; in [4] it was -2.42%; in assay [5], -1.3%; in assay [6], -3.6%. For the same compound, the inhibition is 2% in [7], -0.77% in assay [8], 1.5% in assay [9] and -3.21% in assay [10].

Take `CCCN1CCC(Oc2cc(Nc3nc(Nc4cccc(F)c4C(N)=O)c4cc[nH]c4n3)c(OC)cc2Cl)CC1`: the inhibition in [1] stood at 0.07%; in [2], 1.83%; in assay [3], 1.14%; in [4] it was 2.04%; in assay [5], 1.42%; in assay [6], 1.06%. Further, the inhibition in assay [7] was determined as 1.2%; in assay [8], 1.87%; in [9], 3.39%; in [10] it was 7.39%.

For the compound `Cc1cccc(-c2n[nH]cc2-c2ccc3ncccc3n2)n1`, the inhibition in assay [1] is -0.73%; in assay [2], 0.02%; in assay [3], 0.56%; in assay [4] it was -0.22%; in assay [5], 2.42%; in assay [6], 2.13%. For the same compound, the inhibition is 0.46% in [7], 3.16% in assay [8], -0.51% in [9] and 5.08% in assay [10].

For the compound `CS(=O)(=O)CCNCc1ccc(-c2ccc3ncnc(Nc4ccc(OCc5ccccc5)c(Cl)c4)c3c2)o1`, the inhibition in assay [1] is -1%; in assay [2], -0.87%; in assay [3], 0.26%; in assay [4], 0.32%; in [5], -0.1%; in assay [6] it was -0.63%. The inhibition in assay [7] is 0.49%; in assay [8], 0.68%; in assay [9] it was 7.87%; in assay [10] it was -3.27%.

`COc1cc(C=NNc2ncnc3c2cnn3-c2ccccc2)ccc1O`: the inhibition in assay [1] was 0.7%; in assay [2], -1.12%; in assay [3] it was 2.4%; in assay [4], -2.91%; in [5], 1.08%; in assay [6], -1.19%. The inhibition is 1.52% in [7], -6.34% in assay [8], -0.04% in assay [9] and -4.38% in assay [10].

As for `CC(C)=Cc1cccc2c1/C(=N/Nc1ccc(S(N)(=O)=O)cc1)C(=O)N2`, the inhibition came to 0.31% in assay [1]; 0.65% in assay [2]; 0.76% in [3]; 0.93% in assay [4]; 2.87% in assay [5]; 0.49% in [6]. For the same compound, the inhibition in assay [7] is 3.06%; in assay [8], 8.62%; in [9] it was 1.04%; in [10], -0.7%.

As for `[O-][S+]1CCN(Cc2ccc(-c3ccc4ncnc(Nc5ccc(OCc6ccccc6)c(F)c5)c4c3)o2)CC1`, the inhibition was 0.83% in assay [1]; -0.19% in [2]; 2.53% in [3]; 0.9% in assay [4]; 0.99% in [5]; 1.21% in [6]. The inhibition is 3.78% in assay [7], -2.01% in [8], 1.86% in [9] and -0.58% in assay [10].
